# Test results: PubChem BioAssay AID1851 (National Center for Advancing Translational Sciences (NCATS), 2009)
# Screen size: about 16,000 compounds; about 5,700 (36%) were called active. Inconclusive results (about 24%) are left out. This is one part of the list. Unmarked numbers belong to inactive results. The call rests on the fitted dose curve; in most records, active means well fitted curve in the direction sought with a large enough effect; inconclusive means small, poorly fitted or top-dose-only effect, or effect the other way; inactive means no such curve, though single readings can be large or run the other way. Square brackets hold non-standard residues; d marks the D form. Peptide text beside a SMILES is read from it.
# Biological target: Cytochrome P450 1A2 (Homo sapiens) (UniProt P05177)
# Sequence (P05177 whole entry, looked up): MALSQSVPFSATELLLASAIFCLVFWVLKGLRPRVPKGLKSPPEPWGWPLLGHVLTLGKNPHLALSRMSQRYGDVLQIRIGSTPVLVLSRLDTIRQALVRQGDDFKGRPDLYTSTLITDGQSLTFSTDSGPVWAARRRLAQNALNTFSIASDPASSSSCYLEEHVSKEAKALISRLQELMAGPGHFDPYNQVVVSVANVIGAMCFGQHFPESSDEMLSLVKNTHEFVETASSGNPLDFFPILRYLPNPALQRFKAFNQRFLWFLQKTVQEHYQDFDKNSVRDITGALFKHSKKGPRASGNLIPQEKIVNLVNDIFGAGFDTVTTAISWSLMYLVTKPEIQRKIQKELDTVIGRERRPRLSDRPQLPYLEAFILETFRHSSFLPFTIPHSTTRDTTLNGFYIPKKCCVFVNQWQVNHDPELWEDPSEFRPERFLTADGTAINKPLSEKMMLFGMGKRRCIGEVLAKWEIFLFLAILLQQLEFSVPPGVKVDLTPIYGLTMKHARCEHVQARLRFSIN
# Test: Cytochrome panel assay with activity outcomes
# Settings: recombinant CYP, pro-luciferin dealkylation, luminescence, p450-cyp1a2; series mostly up to 57.1 µM; activity, negative = inhibition: at the top concentration
# On the % scale 0 is the no-effect control and ±100 the full control effect.
SMILES,AC50,"activity, negative = inhibition"
COc1cccc2c(=O)c(C(=O)NCc3cccs3)c[nH]c12,631 nM (active),–
Nc1nc(=O)c2[nH]cnc2n1O,–,-12.4% [at 11.4 µM]
COc1cc2c3cc1Oc1cc(ccc1O)C[C@@H]1c4c(cc(OC)c(O)c4Oc4ccc(cc4)C[C@H]3[N+](C)(C)CC2)CC[N+]1(C)C,–,-5.47% [at 11.4 µM]
COc1cccc([C@@H]2Oc3ccc(OC)cc3/C(=N/O[C@@H](C)CN3CCCCc4nc(C)c(C)cc43)[C@@H]2O)c1,–,-8.62% [at 11.4 µM]
N[C@H](CO)C(=O)NCC(=O)O (H-[dS]-Gly-OH),–,3.56% [at 2.29 µM]
CN(C)CCNc1ncnc2c1sc1nc(N3CCOCC3)c3c(c12)CC(C)(C)SC3,–,-27.4%
C/C(=N\OC(=O)c1ccccc1)c1cc(-c2ccc(Cl)cc2)no1,2820 nM (active),–
CCCCCCC(C)n1cc(C(C)=O)c(=O)[nH]c1=O (configuration not stated),–,-24.8%
CCOC(=O)N1CCN(C(=O)c2ccc(OC)c(OC)c2)CC1,–,-0.0485%
CC1(C)Cc2c(sc3nc(SCC(=O)NCc4ccccc4)n(-c4ccccc4)c(=O)c23)CS1,–,4.62%
CCCCn1c(NCc2ccccc2NS(=O)(=O)c2ccc(C)cc2)nc2ccccc21,–,4.94%
O=c1c(CCc2ccccc2)nc2cncnc2n1C1CC1,6310 nM (active),–
CN1CCN(c2nc(-c3ccccc3)cc(C(F)(F)F)n2)CC1,1120 nM (active),–
S=C(NCc1ccccn1)Nc1cccc(Cl)c1,2820 nM (active),–
Cc1noc(C)c1C(=O)N1CCC2(CCCN(c3ccncc3)C2)CC1,–,7.42%
CCCc1cc(=O)oc2cc(OCc3nn[nH]n3)ccc12,12600 nM (active),–
NC(=O)N[C@H]1NC(=O)NC1=O,–,-5.86% [at 25.6 µM]
COC(=O)c1ccccc1NC(=O)c1c(Br)cnn1C,891 nM (active),–
c1ccc(-c2nc(-c3cccs3)[nH]c2-c2ccccc2)cc1,1000 nM (active),–

SMILES,AC50,"activity, negative = inhibition"
O=C(N/N=C1/C[C@@H](O)[C@@H](O)[C@@H]2[C@@H]3C(=O)N(Cc4ccccc4)C(=O)[C@H]3CC[C@H]12)OCc1ccccc1,–,-7.17% [at 11.4 µM]
O=C(CCCC(=O)OCC(=O)c1ccc(Cl)cc1Cl)Nc1cc(C(F)(F)F)ccc1Cl,2820 nM (active),–
COc1ccc(C(C(=O)NC2CCCC2)N(Cc2ccc(F)cc2)C(=O)c2ccn[nH]2)cc1OC (configuration not stated),–,-9.89%
Cc1noc(C)c1C(=O)N1CCC2(CCCN(Cc3ccccc3)C2)CC1,–,-10.7%
Cn1c(=O)cnc2cnc(Nc3ccccc3)nc21,2000 nM (active),–
COc1cc(CNCCc2ccccc2)ccc1OCC(=O)NC(C)(C)C,–,-16.3%
COC(=O)c1ccccc1NC(=O)c1ccc(COc2ccc(C)c(C)c2)o1,2820 nM (active),–
COC(=O)[C@H](CCSC)NC(=O)NCc1ccccc1F,–,-4.36%
C#CCCCO/N=C1/C[C@@H](O)[C@@H](O)[C@@H]2[C@@H]3C(=O)N([C@@H](C)c4ccccc4)C(=O)[C@H]3CC[C@@H]12,–,-1.14% [at 11.4 µM]
S=C(S)NCCCn1ccnc1,3160 nM (active),–
N=C(N)c1ccc(N)cc1,–,6.37%
CN1CC[C@@]2(CCN3CCc4c(oc5ccccc45)[C@@H]3C2)N(C)C1=O,–,-14.2%
COc1ncc2nc(-c3cc(F)cc(F)c3)c(=O)n(CCC#N)c2n1,6310 nM (active),–
O=C(Nc1cccc(-c2nc3ncccc3o2)c1)c1sc2ccccc2c1Cl,708 nM (active),–
Cc1ccccc1S(=O)(=O)c1c(C)cc(-c2ccccc2)[nH]c1=O,–,-7.42%
CCc1cccc2c(-c3ccccc3)c3c(nc12)OCC3,316 nM (active),–
COc1ccc2[nH]cc(CCNc3cc(-c4ccoc4)ncn3)c2c1,631 nM (active),–
Cc1ccccc1-c1nccc(NCc2cccnc2)n1,200 nM (active),–
c1cc(CNCCN2CCNCC2)ccn1,–,-16% [at 11.4 µM]

SMILES,AC50,"activity, negative = inhibition"
O=C(OC[C@@H](O)CO)c1ccccc1Nc1ccnc2cc(Cl)ccc12,5010 nM (active),–
CCS(=O)(=O)N1CCC(C(=O)NCC2CCCO2)CC1 (configuration not stated),–,-7.48%
O=C(Nc1ccc2ncccc2c1)Nc1ccc2ncccc2c1,–,-28.5% [at 2.29 µM]
CO[C@H]1COC(=O)CCC[C@H](C)[C@H](OC)COC(=O)C/C=C\[C@@H]1C,–,-3.93% [at 11.4 µM]
CCOC(=O)N/N=C1/C[C@@H](O)[C@@H](O)[C@@H]2[C@@H]3C(=O)N(c4cccc(Oc5ccccc5)c4)C(=O)[C@H]3CC[C@@H]12,–,-6.44% [at 11.4 µM]
N#C/C(=C\c1ccc(Cl)cc1)c1nc2ncccc2[nH]1,2000 nM (active),–
Clc1ccc(C=Nc2ccc3c(c2)Cc2ccccc2-3)c(Cl)c1,794 nM (active),–
Cc1ccc(Nc2ncccc2C(=O)NCc2cccs2)c(C)c1,1000 nM (active),–
Cc1ccccc1C(=N)c1ccccc1Cc1cccc2ccccc12,–,-17.6% [at 2.29 µM]
CCNc1ncc2nc(C)c(=O)n(Cc3cccs3)c2n1,2000 nM (active),–
COc1ccc2c(C)cc(N3CCOCC3)nc2c1,2510 nM (active),–
N#CC(CC(=O)O)=C(c1ccccc1)c1ccccc1,–,-14.5% [at 2.29 µM]
Nc1nc(-c2ccccc2)c(-c2ccccc2)c(-c2nc(N)nc(-c3ccccc3)c2-c2ccccc2)n1,–,-4.5% [at 11.4 µM]
COC(=O)N1CCC2(CCN(Cc3nccs3)CC2)CC1,–,-3.62%
O=C(N/N=C1/C[C@@H](O)[C@@H](O)[C@@H]2[C@H]3C(=O)N(c4ccc(F)cc4F)C(=O)[C@@H]3CC[C@H]12)OCc1ccccc1,–,-2.59% [at 11.4 µM]
CCC(NC(=O)c1ccccc1NC(=O)c1ccco1)C(=O)NC1CCCCC1 (configuration not stated),–,-16.4%
CCCNc1[nH]c(=O)n(C)c(=O)c1N=O,–,0.913%
CN1CCc2c(c3ccccc3n2C)C1,12600 nM (active),–
Cc1ccc(/C=N/n2c(COc3ccccc3)n[nH]c2=S)s1,501 nM (active),–
